The source of these data is PubChem BioAssay (EPA / NIEHS).

Read-out in assay [1]: Monocyte Chemoattractant Protein-1 (MCP1), CCL2 (gene 6347)
The assay is described as follows: BSK_SAg_MCP1: BioMAP Diversity Plus: SAg Assay for Monocyte Chemoattractant Protein-1 (MCP1) Biomarker Activity (AID 2283090). The following applies: primary human HUVEC with PBMC; actives raise or lower the signal. The procedure, abridged:
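Values derive from bidirectional fitting of ELISA-measured MCP1 against DMSO controls. Readings were taken 24 h after dosing human vascular endothelial cells co-cultured with peripheral blood mononuclear cells under superantigen stimulation.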

Read-out in assay [2]: E-selectin (Homo sapiens) (UniProt P16581)
The assay is described as follows: BSK_SAg_Eselectin: BioMAP Diversity Plus: SAg Assay for Eselectin Biomarker Activity (AID 2283091). The following applies: primary human HUVEC with PBMC; actives raise or lower the signal. In short, it runs like this:
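Human umbilical vein endothelial cells co-cultured with peripheral blood mononuclear cells, SAg system. E-selectin is measured by ELISA 24 h after dosing and fitted bidirectionally against DMSO. Cytotoxicity is checked by SRB staining of parallel cultures.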

Assay [3] is described as follows: BSK_SAg_PBMCCytotoxicity: PBMC Cytotoxicity Assessment in the BioMAP Diversity Plus: SAg Assay (AID 2283093).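 Also: PBMC viability measured as Alamar Blue reduction fluorescence at 546/580 nm; fitted both ways against DMSO so a hit may be loss or gain of signal.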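 As to AC50: PBMC superantigen activated with SEB plus TSST-1 one hour after compound addition.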 As to conditions: primary human HUVEC with PBMC. In short, it runs like this:
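Alamar Blue reduction (6 h, ex/em 546/580 nm) read after 90 h culture of PBMC pre-dosed 1 h then stimulated with SEB plus TSST-1, 20 ng/mL each. Gain or loss of signal fitted relative to DMSO.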

Read-out in assay [4]: Interleukin-8 (IL8), CXCL8 (gene 3576)
Put plainly: BSK_SAg_IL8: BioMAP Diversity Plus: SAg Assay for Interleukin-8 (IL8) Biomarker Activity (AID 2283094). As to conditions: primary human HUVEC with PBMC; actives raise or lower the signal. In short, it runs like this: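 ELISA readout of IL-8 from a superantigen-activated endothelial/PBMC primary human co-culture, taken 24 h post-dosing and fitted in both directions against DMSO; parallel SRB total-protein staining flags overt cytotoxicity.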

The nature of assay [5]: BSK_SAg_Proliferation: Cell Proliferation Assessment in the BioMAP Diversity Plus: SAg Assay (AID 2283095).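 Also: relative cell number as total protein by SRB absorbance in sub-confluent culture.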 As to conditions: primary human HUVEC with PBMC. In short, it runs like this:
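Relative cell number in the endothelial cell/PBMC co-culture was quantified at 96 h by SRB staining (0.1% SRB, 10% TCA fixation, read at 560 nm). Curves were fitted in both directions relative to DMSO baseline.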

Assay [6] can be described thus: BSK_SAg_SRB: Viability Assessment in the BioMAP Diversity Plus: SAg Assay (AID 2283096).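 Also: cells read one day after compound addition; hits may be either gain or loss of signal compared with DMSO.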 As to conditions: primary human HUVEC with PBMC. The procedure, abridged: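 SRB absorbance at 560 nm served as the viability read-out. Cells (HUVEC plus peripheral blood mononuclear cells) were TCA-fixed and stained 24 h post-dosing; activity fitted in both directions against DMSO controls.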

Assay [7] deals with human CYP19A1, CYP19A1 (gene 1588) (UniProt P11511). Put plainly: NVS_ADME_hCYP19A1: NovaScreen (NVS) CYP450-related Enzyme Activity (ADME) Assay for human CYP19A1 (AID 2283098; active = hit-call score of the fitted dose curve at least 0.9, where 1 is the maximum). In short, it runs like this:
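Primary testing was in duplicate at a single 10 uM concentration, with actives followed up in concentration-response series. Fluorescence read-out of recombinant enzyme activity at 0.5 h, cell-free. Acetonitrile was the negative-control baseline.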

In assay [8] the target is human CYP2D6, CYP2D6 (gene 1565) (UniProt P10635). The assay is described as follows: NVS_ADME_hCYP2D6: NovaScreen (NVS) CYP450-related Enzyme Activity (ADME) Assay for human CYP2D6 (AID 2283107; active = hit-call score of the fitted dose curve at least 0.9, where 1 is the maximum). The procedure, abridged:
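Cell-free assay using recombinant human CYP2D6 expressed in insect cells, with a fluorogenic substrate read after 1 h. Primary screen in duplicate at 10 uM; actives followed up in concentration series. Loss of signal fitted relative to acetonitrile.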

Molecules are shown by their SMILES. “And” between values parts separate entries of the source, which are not always exact repeats. Equal entries are not always repeated. Inconclusive results are not listed. The source made the active and inactive calls. The calls were made as follows, unless noted: active = hit-call score of the fitted dose curve at least 0.9, where 1 is the maximum; inactive = score below 0.9.

Sequence of human CYP2D6, CYP2D6 (gene 1565) (P10635 whole entry, looked up): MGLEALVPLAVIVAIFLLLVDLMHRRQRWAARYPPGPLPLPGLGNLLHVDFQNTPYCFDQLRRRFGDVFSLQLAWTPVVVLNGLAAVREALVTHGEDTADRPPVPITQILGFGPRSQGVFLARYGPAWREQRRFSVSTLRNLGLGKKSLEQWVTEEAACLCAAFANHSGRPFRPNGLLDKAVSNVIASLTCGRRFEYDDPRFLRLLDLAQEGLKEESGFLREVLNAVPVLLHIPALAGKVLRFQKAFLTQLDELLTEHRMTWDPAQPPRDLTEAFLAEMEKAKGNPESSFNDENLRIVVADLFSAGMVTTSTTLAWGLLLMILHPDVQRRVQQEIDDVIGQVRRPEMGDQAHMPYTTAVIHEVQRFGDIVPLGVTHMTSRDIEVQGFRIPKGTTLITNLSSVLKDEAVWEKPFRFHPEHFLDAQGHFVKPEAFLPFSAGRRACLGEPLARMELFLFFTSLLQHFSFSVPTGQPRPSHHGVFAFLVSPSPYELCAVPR
Sequence of E-selectin (Homo sapiens) (P16581 whole entry, looked up): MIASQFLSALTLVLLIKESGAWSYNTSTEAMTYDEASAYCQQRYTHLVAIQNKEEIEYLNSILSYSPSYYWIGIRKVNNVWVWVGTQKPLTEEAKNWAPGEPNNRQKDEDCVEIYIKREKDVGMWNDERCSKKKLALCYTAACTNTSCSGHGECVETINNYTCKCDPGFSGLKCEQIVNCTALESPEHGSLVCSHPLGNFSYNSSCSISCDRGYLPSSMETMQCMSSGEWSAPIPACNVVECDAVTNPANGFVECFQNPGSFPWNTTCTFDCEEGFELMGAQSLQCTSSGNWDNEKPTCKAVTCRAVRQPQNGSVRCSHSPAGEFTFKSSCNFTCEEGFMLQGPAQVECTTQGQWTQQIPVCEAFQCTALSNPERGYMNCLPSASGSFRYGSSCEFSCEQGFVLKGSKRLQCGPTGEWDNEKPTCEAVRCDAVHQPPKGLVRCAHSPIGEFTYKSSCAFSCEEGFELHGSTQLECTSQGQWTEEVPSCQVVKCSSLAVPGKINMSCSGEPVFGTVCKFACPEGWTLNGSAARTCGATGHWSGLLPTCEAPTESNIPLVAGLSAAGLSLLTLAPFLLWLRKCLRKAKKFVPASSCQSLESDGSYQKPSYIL
Sequence of human CYP19A1, CYP19A1 (gene 1588) (P11511 whole entry, looked up): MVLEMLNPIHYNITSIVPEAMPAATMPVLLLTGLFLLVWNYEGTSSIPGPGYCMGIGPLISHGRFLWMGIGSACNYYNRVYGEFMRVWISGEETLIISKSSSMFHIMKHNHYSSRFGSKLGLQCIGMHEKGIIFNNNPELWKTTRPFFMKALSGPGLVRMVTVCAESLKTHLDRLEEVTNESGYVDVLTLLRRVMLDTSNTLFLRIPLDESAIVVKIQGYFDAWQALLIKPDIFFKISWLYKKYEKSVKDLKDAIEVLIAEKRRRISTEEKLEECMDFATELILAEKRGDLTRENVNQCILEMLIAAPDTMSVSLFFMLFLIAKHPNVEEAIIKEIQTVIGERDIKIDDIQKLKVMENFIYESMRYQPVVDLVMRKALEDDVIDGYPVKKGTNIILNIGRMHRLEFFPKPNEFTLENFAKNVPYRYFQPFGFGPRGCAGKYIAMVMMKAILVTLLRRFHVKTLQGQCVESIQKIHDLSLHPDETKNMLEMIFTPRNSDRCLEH

Turning to `O=C(Cl)C(F)(F)C(F)(F)C(F)(F)C(F)(F)C(F)(F)C(F)(F)F`, the outcome in assay [1], in assay [2], in assay [3], in assay [4], in assay [5] and in assay [6] was inactive.
For `O=C(O)C(F)(F)C(F)(F)C(F)(F)OC(F)(C(F)(F)F)C(F)(F)F`, the outcome in assay [1], in assay [2], in assay [3], in assay [5] and in assay [6] was inactive.
In the case of `OC(O)C(F)(F)C(F)(F)F`, the result in assay [1], in assay [2], in assay [3], in assay [5] and in assay [6] was inactive.
`NC(=O)C(F)(F)C(F)(F)C(F)(F)C(F)(F)C(N)=O`: the result in assay [1], in assay [2], in assay [3], in assay [5] and in assay [6] was inactive.
In the case of `CCN=C1C=CC(=C(c2ccc(N(CC)CC)cc2)c2ccc(N(CC)CC)cc2)c2ccccc21`, the AC50 is 762 nM (active) and 1.25 µM (active) in assay [1]; 1.45 µM (active) and 1.11 µM (active) in assay [2]; 2.52 µM (active) and 2.57 µM (active) in assay [3]; 1.47 µM (active) and 1.15 µM (active) in assay [4]; 419 nM (active) and 401 nM (active) in assay [5]; 1.78 µM (active) and 2.37 µM (active) in assay [6].
Take `OCCCC(F)(F)C(F)(F)C(F)(F)C(F)(F)C(F)(F)C(F)(F)C(F)(F)C(F)(F)F`: the AC50 in assay [1] was 23.2 µM (active) and 51.9 µM (active); in assay [2], 52 µM (active) and 54 µM (active); in assay [3] it was 17.3 µM (active) and 14.4 µM (active); in assay [5] it was 10.2 µM (active) and 14.6 µM (active); in assay [6], 27 µM (active) and 47.8 µM (active).
With `OCC(F)(F)C(F)(F)C(F)(F)CO`, the outcome in assay [1], in assay [2], in assay [3], in assay [4], in assay [5] and in assay [6] was inactive.
For the compound `CCOC(OCC)OCC`, the call in assay [7] was inactive.
With `FC(F)(F)C(F)(F)C(F)(F)C(F)(F)C(F)(F)C(F)(F)CC[Si](Cl)(Cl)Cl`, the outcome in assay [1], in assay [2], in assay [3], in assay [4], in assay [5] and in assay [6] was inactive.
For the compound `NC(=O)C(F)(F)C(F)(F)C(F)(F)C(F)(F)C(F)(F)C(F)(F)C(F)(F)F`, the outcome in assay [1], in assay [2], in assay [3], in assay [4], in assay [5] and in assay [6] was inactive.
Take `CC(C)=CCCC(C)O` (stereo unspecified): the compound was classed as inactive in assay [8].
Regarding `C[C@]12CC[C@H]3C(=CCc4cc(O)ccc43)[C@@H]1CCC2=O`, the outcome in assay [1], in assay [2], in assay [3], in assay [5], in assay [6] and in assay [8] was inactive.
In the case of `O=C(c1ccccc1)c1ccc(O)cc1O`, the result in assay [1], in assay [2], in assay [3], in assay [5] and in assay [6] was inactive. The AC50 in assay [8] was 5 µM (active).
As for `CNS(=O)(=O)C(F)(F)C(F)(F)C(F)(F)C(F)(F)C(F)(F)C(F)(F)C(F)(F)C(F)(F)F`, the result in assay [1], in assay [2], in assay [3], in assay [4], in assay [5] and in assay [6] was inactive.
For `C=CC(=O)OCCC(F)(F)C(F)(F)C(F)(F)C(F)(F)F`, the AC50 in assay [1] was 19.4 µM (active) and 14.4 µM (active); in assay [2] it was 40.1 µM (active) and 40 µM (active); in assay [3] it was 30 µM (active); in assay [5] it was 30 µM (active). Moreover, the outcome in assay [6] was inactive.
Take `C=CC(=O)OCC(F)(F)C(F)(F)C(F)(F)COC(=O)C=C`: the AC50 is 22.5 µM (active) and 14 µM (active) in assay [1]; 8.53 µM (active) and 9.25 µM (active) in assay [2]; 14.2 µM (active) and 12.8 µM (active) in assay [3]; 6.99 µM (active) and 5.35 µM (active) in assay [5]; 43.7 µM (active) and 45.6 µM (active) in assay [6].
`O=S(=O)(O)CCC(F)(F)C(F)(F)C(F)(F)C(F)(F)F`: the outcome in assay [1], in assay [2], in assay [3], in assay [5] and in assay [6] was inactive.
`CC1=CC2C3C=CC(C3)C2C1C` (stereo unspecified): the outcome in assay [1], in assay [2], in assay [3], in assay [5] and in assay [6] was inactive. The AC50 in assay [8] was 2.84 µM (active).
On to `Brc1nc2ccccc2s1`, for which the outcome in assay [1], in assay [2], in assay [3], in assay [5] and in assay [6] was inactive.
On to `CCOC(C=C(C)CCC=C(C)C)OCC`, for which the outcome in assay [1], in assay [2], in assay [3] and in assay [6] was inactive. The AC50 in assay [5] is 34.4 µM (active).

As usually defined, the AC50 is the concentration giving half of the maximal activity seen.
